Coupling enz = counter-screen for Giardia aldolase inhibitors: coupling enzyme system; coupling enzyme system counterscreen, AmpLite Red fluorescence; activity change, negative = inhibition, % at 58.2 µM, hits read low; hit rate 0.67% among 290,000; AID 2472; in the data active = activity change below about -30%
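Fluorescence at 525 nm excitation and 598 nm emission measured inhibition of the coupled detection system without aldolase. Compounds (at 57.5 uM final) were preincubated 10 min at room temperature with coupling enzyme reagent before a 20 min substrate/AmpLite Red step.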
Sfp inh = blocks B. subtilis Sfp PPTase activity | Q9F4F7 | Biochemical Sfp PPTase activity, qHTS | Potency, µM, hits mostly inhibitors | hit rate 3.5% among 310,000; active = well fitted curve in the direction sought with a large enough effect; inconclusive = small, poorly fitted or top-dose-only effect, or another doubt; inactive = no such curve, though single readings can be large; an effect the other way counts as inactive or inconclusive;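 also: the enzyme is Sfp with the accession as filed and its product quenches rhodamine fluorescence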
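Fluorescence-quenching assay: 15 nM Sfp-PPTase preincubated 15 min at room temperature with compound, then 5 uM rhodamine-CoA and 12.5 uM BHQ-2-labelled YbbR peptide added. Fluorescence (ex 525/em 598 nm) read at start and after 30 min; difference gives rate.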
NPSR antagonist = neuropeptide S receptor (human) antagonism, cAMP; Q6W5P4; Potency, µM (doses to about 38.3 µM), hits mostly inhibitors; CHO-NPSR cells, cAMP TR-FRET, antagonist mode; hit rate 1% among 220,000; active = well fitted curve in the direction sought with a large enough effect; inconclusive = small, poorly fitted or top-dose-only effect, or another doubt; inactive = no such curve, though single readings can be large; an effect the other way counts as inactive or inconclusive; also: nearly all actives have a fitted effect of over 50% in size
GoLoco inh red = inhibitors of human Gai1-RGS12 GoLoco interaction (red fluorophore); AID 880; Gai1:RGS12 GoLoco peptide FP, rhodamine, 10 min; Potency, µM (highest dose often 61.6 µM), most hits filed as inhibitors; P63096; hit rate 0.44% among 230,000; active = well fitted inhibition curve with a large enough effect, not every such curve was filed as active; inactive = no such curve, though single readings can be large or run the other way; also: nearly all actives have a fitted effect of over 30% in size
Target sequence (P63096 whole entry, looked up): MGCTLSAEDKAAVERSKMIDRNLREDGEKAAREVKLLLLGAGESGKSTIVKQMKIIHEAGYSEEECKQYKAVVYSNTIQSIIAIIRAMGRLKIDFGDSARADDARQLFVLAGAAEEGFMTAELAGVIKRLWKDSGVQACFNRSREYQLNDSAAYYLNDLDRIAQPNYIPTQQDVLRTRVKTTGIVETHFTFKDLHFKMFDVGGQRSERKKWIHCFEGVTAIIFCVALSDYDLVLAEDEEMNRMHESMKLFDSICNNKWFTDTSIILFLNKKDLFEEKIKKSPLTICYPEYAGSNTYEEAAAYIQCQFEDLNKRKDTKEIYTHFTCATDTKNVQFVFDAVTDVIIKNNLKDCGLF
ALDH1A1 inh = ALDH1A1 (human) enzyme inhibition; AID 1030; P00352; Purified ALDH1A1, NADH fluorescence, propionaldehyde substrate; Potency, µM (titrated, usually from 75.3 µM), usual class: inhibitors; hit rate 7.3% among 220,000
JMJD2E inh = inhibitors of human JMJD2E histone demethylase; B2RXH2; JMJD2E catalytic domain, FDH-coupled NADH fluorescence (FDH is formaldehyde dehydrogenase); Potency, µM (series often up to 57.1 µM), actives largely listed as inhibitors; hit rate 1.6% among 230,000; AID 2147; also: nearly all actives have a fitted effect of over 50% in size
Numbers stand for hits; . = inactive; ? = inconclusive; / = no result given; [ ] = dose if it differs, or a comment. In the library only some 8.5% were active in any assay of this set; here they are far more common. Unless noted, calls follow the shape of the dose curve; as a rule, active = well fitted inhibition curve with a large enough effect (not every such curve was filed as active); inconclusive = small, poorly fitted or top-dose-only effect, or another doubt; inactive = no such curve, though single readings can be large or run the other way.

SMILES	Coupling enz	Sfp inh	NPSR antagonist	GoLoco inh red	ALDH1A1 inh	JMJD2E inh
COc1ccccc1CNC(=O)C1CCC(CNS(=O)(=O)c2cccs2)CC1 (configuration not stated)	.	.	/	/	/	/
CCOc1cc(/C=N/NC(=O)CCn2nc(C)cc2C)ccc1O	.	.	.	.	/	?
CC(C)(C)C(=O)N1CCN(c2ccc([N+](=O)[O-])c(NCc3cccnc3)c2)CC1	.	.	.	.	?	.
CC1C/C(=C/c2ccccn2)C(=O)/C(=C/c2ccccn2)C1 (configuration not stated)	.	45µM	?	.	.	?
Cc1cc(/C=N\NC(=O)c2cccs2)c(C)n1-c1ccc2ncccc2c1	.	.	.	.	20µM	.
Cc1ccc(S(=O)(=O)N2CCCCC2C(=O)NCc2ccco2)cc1 (configuration not stated)	.	56.2µM	.	.	?	.
COc1ccccc1CNC(=O)c1c(-c2ccccc2)nn(-c2ccccc2)c1C	.	.	.	.	4µM	.
CCNc1nc(NCC)nc(N/N=C/c2ccc(O)c(O)c2)n1	.	50µM	.	.	.	18µM
CC(Oc1ccc(Cl)cc1)C(=O)Nc1ccccc1C(=O)N1CCOCC1 (configuration not stated)	/	.	/	/	/	/
Fc1ccc(F)c(C2=NNC(=Nc3ccccc3F)SC2)c1	.	.	.	.	16µM	.
CC(C)CCC1CC(CSC(=N)N)OC1=O (configuration not stated)	.	.	.	.	.	.
COc1ccc(/C(O)=C2/C(=O)C(=O)N(CCCN(C)C)C2c2ccc(C)o2)cc1Cl (configuration not stated)	.	89.1µM	.	.	?	.
O=C(c1c(F)cccc1F)N1CCCc2ccccc21	.	.	/	/	/	/
CC(Nc1ccccc1)c1cc(Cl)ccc1O (configuration not stated)	.	.	.	.	.	.
CCNC(=S)N1CCN(c2ccc([N+](=O)[O-])cc2)CC1	.	.	.	.	3.2µM	.
COc1cc(C2NC(=S)NC3=C2CCc2ccccc23)cc(OC)c1OC (configuration not stated)	.	.	.	.	?	.
N#C/C(=C\c1c[nH]c2ccccc12)C(=O)NC1CC1	.	.	/	/	/	/
O=C1N=C(N2CCc3ccccc3C2)S/C1=C\c1cccc(O)c1	.	.	.	.	2.5µM	.
CCn1cnc2sc(C(=O)Oc3ccc(Br)cc3)c(C)c2c1=O	.	.	.	.	.	.
CCCCCCC(=O)N(O)C1CC(=O)N(Cc2ccccc2)C1=O (configuration not stated)	.	50.1µM	.	.	3.55µM	?
CN1C(=O)CC(c2ccco2)Sc2ccccc21 (configuration not stated)	.	.	.	.	?	.
O=C(O)c1ccc(COc2ccc3c(c2)CCC3)cc1	.	.	.	.	/	.
N#Cc1c(NC(=O)c2cc(-n3cnnc3)ccc2Cl)sc2c1CCCC2	.	.	.	.	12.6µM	.
CC(C)(Oc1ccc(Cl)cc1)C(=O)NCc1ccc(S(N)(=O)=O)cc1	.	.	.	.	.	.
Cc1ccc(/C=C2\SC(=S)N(C3CCS(=O)(=O)C3)C2=O)cc1 (configuration not stated)	.	.	.	.	.	.
SMILES	Coupling enz	Sfp inh	NPSR antagonist	GoLoco inh red	ALDH1A1 inh	JMJD2E inh
Cc1cc(C)n(-c2ccc(NC(=O)C3CCCCN3C(=O)c3sccc3C)cc2)n1 (configuration not stated)	/	.	/	/	/	/
Oc1cccc(O)c1O	/	39.8µM	/	.	1.5µM	/
N#Cc1ccc(Oc2cccc3cccnc23)c([N+](=O)[O-])c1	-37.0	.	/	/	/	/
COc1ccc(C)cc1NC(=O)C(c1ccccc1)N1CCNC(=O)C1 (configuration not stated)	.	.	.	.	18µM	.
O=c1c(O)c(-c2ccc(O[C@@H]3O[C@H](CO)[C@@H](O)[C@H](O)[C@H]3O)c(O)c2)oc2cc(O)cc(O)c12	.	.	/	/	/	/
O=C(NCCC1=CCCCC1)C1CCC(CNS(=O)(=O)c2ccccc2)CC1 (configuration not stated)	.	.	.	.	0.562µM	.
CC(C)CN1CCCC2(CCN(C(=O)c3cccc(F)c3)CC2)C1	.	.	/	.	?	/
